# Screening results: PubChem, National Center for Advancing Translational Sciences (NCATS)
# A549 viability: counter-screen for Nrf2 inhibitors: cytotoxicity in A549 cells; A549 ARE-Fluc cells, CellTiter-Fluor viability, 18-24 h; Potency, µM (highest dose often 46 µM), for the others: top-dose activity change, negative = cytotoxicity, usual class: inhibitors; 390,000 tested, 0.16% active; note: potency is the fitted concentration of half-maximal effect; % is set by controls: 0 for no effect and ±100 for the full control effect
#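 A549 ARE-Fluc cells in 5% FBS OPTI-MEM, 5000 cells/well, rested 2 h then exposed to compounds in concentration-response for 18-24 h at 37 °C. Viability by CellTiter-Fluor fluorescence (Ex 405/Em 525) after 30 min; luciferase luminescence (BugLite, 15 min, RT) read afterwards.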
# Giardia killer: kills Giardia lamblia | Giardia lamblia trophozoite viability | activity change, % at 7.66 µM, hits read low | 340,000 tested, 0.15% active | AID 540267; in the data active = activity change below about -80%; inconclusive = between about -30% and that limit;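 note: parasites exposed to compound for two days anaerobically before the ATP read; % is set by controls: 0 for no effect and ±100 for the full control effect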
#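 Luminescent ATP signal served as the viability read-out, measured 15-30 min after adding ATP detection reagent to trophozoites that had been incubated with compounds for 48 hrs at 37 deg C anaerobically at 100 cells/well.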
# mIDH1 inhibitor: inhibitors of human mutant IDH1 R132H; AID 602179; 390,000 tested, 0.093% active; IDH1-R132H enzyme, NADPH consumption, diaphorase/resazurin fluorescence; O75874; Potency, µM (series often up to 76.6 µM), for inactives: top-dose activity change, negative = inhibition, hits mostly inhibitors; note: potency is the fitted concentration of half-maximal effect; % is set by controls: 0 for no effect and ±100 for the full control effect; nearly all actives have a fitted effect of over 65% in size
# Target sequence (O75874 whole entry R132H, stated change not applied): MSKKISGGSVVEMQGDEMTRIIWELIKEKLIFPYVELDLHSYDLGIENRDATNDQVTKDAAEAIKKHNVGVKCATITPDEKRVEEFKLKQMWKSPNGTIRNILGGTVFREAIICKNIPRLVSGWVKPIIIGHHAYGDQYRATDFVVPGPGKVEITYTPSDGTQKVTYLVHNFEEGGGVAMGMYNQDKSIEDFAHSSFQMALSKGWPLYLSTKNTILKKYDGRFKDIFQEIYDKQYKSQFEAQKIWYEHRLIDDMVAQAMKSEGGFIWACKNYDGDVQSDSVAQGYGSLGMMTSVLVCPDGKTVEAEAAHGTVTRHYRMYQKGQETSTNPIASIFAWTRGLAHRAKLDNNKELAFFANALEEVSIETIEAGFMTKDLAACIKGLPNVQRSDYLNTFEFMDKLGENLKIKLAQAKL
#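 IDH1-R132H (0.5 ug/mL) preincubated 30 min with compound, then NADPH (0.016 mM) and alpha-KG (2 mM) added; 80 min at RT, pH 7.5. Remaining NADPH coupled via diaphorase/resazurin to fluorescence (540/590 nm); concentration-response curves normalized to no-enzyme control.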
# Nrf2 block: inhibitors of Nrf2 signaling. AID 504444. 360,000 tested, 2.1% active. Potency, µM (titrated, usually from 46 µM), for the others: at the highest dose activity change, negative = inhibition, usual class: inhibitors. A549 ARE-Fluc reporter, luciferase luminescence, 18-24 h; note: potency is the fitted concentration of half-maximal effect; % is set by controls: 0 for no effect and ±100 for the full control effect; nearly all actives have a fitted effect of over 60% in size
#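 Quantitative HTS in A549 cells stably bearing an antioxidant response element-firefly luciferase construct. Inhibition of Nrf2-driven transcription was scored by luminescence after 18-24 h of compound exposure at 37 °C.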
# Apoferritin bind: candidate novel general anesthetic via apoferritin binding | P02791 | apoferritin/1-aminoanthracene competitive binding, fluorescence | Potency, µM (titrated, usually from 77.5 µM), without a hit: top-dose activity change, negative = displacement, hits mostly inhibitors | 350,000 tested, 0.074% active | AID 485281; note: potency is the fitted concentration of half-maximal effect; % is set by controls: 0 for no effect and ±100 for the full control effect; nearly all actives have a fitted effect of over 20% in size
# Target sequence (P02791 2-175 limits assumed): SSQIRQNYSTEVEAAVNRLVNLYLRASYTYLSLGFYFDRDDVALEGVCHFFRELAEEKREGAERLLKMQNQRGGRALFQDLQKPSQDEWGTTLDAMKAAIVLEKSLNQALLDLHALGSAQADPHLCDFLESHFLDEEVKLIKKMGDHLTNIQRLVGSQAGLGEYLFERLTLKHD
#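 10 uM apoferritin + 50% sat. 1-AMA, PBS; cpd 10 min RT; Ex380/Em535 endpoint; normalized to free probe vs complex; 4-param Hill fit; propofol titration as pos. ctrl.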
# Nrf2 activator: activates Nrf2 signaling. AREc32 ARE-luciferase reporter (MCF7-derived line), luminescence, 24 h. Potency, µM (titrated, usually from 46.1 µM), for the others: top-dose activation, most hits filed as activators. 410,000 tested, 0.31% active; note: potency is the fitted concentration of half-maximal effect; % of control where 0% means no effect; nearly all actives have a fitted effect of over 65% in size
#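 AREc32_Fluc, 1000 cells/well, OPTI-MEM + 5% FBS, o/n 37 deg C 5% CO2; 23 nL cpd by pin tool, 24 hr; Steady-Glo 30 min RT, luminescence.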
# Starred values were filed as active, the others as inactive; ? = inconclusive; . = no result given; [ ] = another dose, or the depositor's remark. In the library only some 2.3% were active in any assay of this set; here they are far more common. Unless noted, calls come from the whole dose curve; as a rule, active = well fitted curve in the direction sought with a large enough effect; inconclusive = small, poorly fitted or top-dose-only effect, or another doubt; inactive = no such curve, though single readings can be large; an effect the other way counts as inactive or inconclusive.
SMILES,A549 viability,Giardia killer,mIDH1 inhibitor,Nrf2 block,Apoferritin bind,Nrf2 activator
O=C(CC1C(=O)N(c2ccccc2)C(=O)N1Cc1ccc2c(c1)OCO2)Nc1ccccc1 (stereo unspecified),-2.7%,.,6.6%,3.2%,-5.5%,5.7%
O=C(N/N=C/c1ccc([N+](=O)[O-])o1)c1cn2ccc3ccccc3c2n1,6.7%,-95.3*,8.6%,-26.6%,-4.8%,7.8%
CCOc1ccccc1N(C(=O)c1snc(C(N)=O)c1N)C(CC)C(=O)NC1CCCC1 (stereo unspecified),-4.5%,12.9,25.6%,-16.6%,-13.0%,0.0%
O=C(Cn1ccc2cc(S(=O)(=O)N3CCCCCC3)ccc21)NCCc1ccc(Cl)cc1,-2.0%,.,-14.1%,25.9µM*,134.6%,5.8%
CCC(=O)NC(c1cccs1)c1cc(Cl)c2ccccc2c1O (stereo unspecified),10.6%,-2.1,.,1.5%,.,5.7%
CCOc1ccccc1CNC(=O)C1=C(C)C(=O)OC12CCN(C(C)=O)CC2,-3.3%,.,24.6%,?,-2.9%,-1.6%
CC(=O)OCC(=O)C1(O)CCC2C3CC(C)C4=CC(=O)C=CC4(C)C3=CCC21C (stereo unspecified),3.0%,-17.2,6.2%,2.06µM*,.,2.5%
Fc1cccc(/C=N/Nc2ccccn2)c1,1.2%,-11.5,7.7%,?,2.1%,7.08µM*
O=C(COc1ccccc1)Nc1ccccc1Oc1ccccc1,22.1%,5.2,2.2%,?,-11.6%,-0.6%[9.22 µM]
CC(C)N1CC=C2C(C#N)=C(N)C(C#N)(C#N)[C@H](c3ccoc3)[C@H]2C1,.,.,.,.,5.5%,.
O=C(OCCOc1cccc(Cl)c1)c1cc(S(=O)(=O)N2CCCCC2)ccc1N1CCOCC1,-16.8%,-2.9,-3.5%,11.6µM*,.,2.7%
O=C(/C=C/c1ccco1)NCC(=O)N/N=C/c1ccccc1[N+](=O)[O-],?,0.3,-4.5%,0.9%,?,11.2µM*
CC(C)=CC(O)C/C(C)=C/COc1ccc2ccc(=O)oc2c1 (stereo unspecified),-28.9%,14.6,1.1%,10.3µM*,?,-3.4%
COc1ccc(-c2nc3cc(NC(=O)Cc4ccc(Cl)cc4)ccc3o2)cc1OC,?,.,8.6%,23.1µM*,-13.5%,-0.1%
Cc1nc([N+](=O)[O-])cn1-c1nc2ccccn2c1[N+](=O)[O-],-5.0%,-87.8*,5.4%,?,5.0%,0.4%
CC(C)ON(C(C(=O)NO)C(C)C)S(=O)(=O)c1ccc(-c2ccccc2)cc1 (stereo unspecified),.,.,.,.,-10.0%,.
COc1ccc(-c2nnc(SCC(=O)N(Cc3ccccc3)C(C)(C)C)o2)cc1OC,-16.4%,0.9,4.2%,23.1µM*,-11.5%,-0.5%
CSc1nc2nccc(-c3ccc(-c4ccccc4)cc3)n2n1,-6.1%,2.1,-9.7%,?,-19.3%,0.5%
Cc1cc(Cl)c(S(=O)(=O)N2CCCCCC2)cc1OCC(=O)NC1CCCCC1,6.1%,-14.8,3.9%,0.4%,-19.5%,0.2%
COC(=O)/C=C1\S/C(=N/N=C/c2ccco2)NC1=O,-3.5%,-19.9,4.5%,?,-6.2%,?
Cc1cc(NC(=O)CCC(=O)N(Cc2cccs2)C(C(=O)NC2CCCC2)c2ccncc2)no1 (stereo unspecified),-9.2%,8.5,16.4%,9.5%,-15.6%,0.3%
CCOC(=O)C1CCN(C(=O)Cn2nc(C)n3c(cc4sccc43)c2=O)CC1,-8.9%,.,-3.7%,0.1%,-0.7%,-0.9%
Cc1ccc(-n2c3nc(=O)n(C)c(=O)c-3cc3ccccc32)cc1,1.1%,-3.3,3.1%,-8.1%,59.4%,-1.3%
CCOC(=O)c1c(C)[nH]c(C(=O)OC(C)C(=O)Nc2ccccc2OC)c1C (stereo unspecified),-5.3%,0.2,7.3%,14.6µM*,6.4%,3.6%
COc1ccc(-c2nn(-c3ccccc3)cc2C(=O)N2CCOCC2)cc1,-4.6%,-12.5,2.0%,10.0%,-8.5%,-0.1%
SMILES,A549 viability,Giardia killer,mIDH1 inhibitor,Nrf2 block,Apoferritin bind,Nrf2 activator
Fc1cccc(F)c1/C=N/Nc1ccccn1,7.6%,4.3,2.6%,?,-1.3%,?
Cc1ccc(-c2nc3ccccc3[nH]2)cc1NC(=S)NC(=O)c1ccccc1Br,?,-17.8,7.7%,18.4µM*,-16.7%,2.2%
Cc1c(Cl)cccc1NC(=O)Nc1nnc(N(C)C2CCCCC2)s1,-1.5%,.,-0.1%,18.4µM*,-9.8%,-0.2%
O=[N+]([O-])c1ccc(Oc2ccc(Oc3ccc(C(F)(F)F)cn3)cc2)nc1,-0.2%,-12.0,4.1%,16.4µM*,-1.6%,0.0%
O=C(c1ccc2c(c1)C(=O)N(CCCO)C2=O)c1ccc2c(c1)C(=O)N(CCCO)C2=O,6.9%,-4.7,3.0%,.,-1.0%,-0.7%
CCOC(=O)C1=C(c2ccccc2)N=c2s/c(=C\c3ccc(O)cc3)c(=O)n2C1c1cccs1 (stereo unspecified),?,1.8,-2.0%,16.4µM*,-10.8%,-1.5%
CN(c1ccccc1)S(=O)(=O)c1ccc(C(=O)Nc2nnc(C3CC3)o2)cc1,?,?,-3.7%,23.0%,-11.5%,-0.6%
O=C1CCc2cc(S(=O)(=O)Nc3ccc(Cl)c(Cl)c3)ccc2N1,?,.,.,3.1%,.,.
COc1cccc(-c2csc(N3CCN(C(=S)Nc4ccc(Cl)cc4)CC3)n2)c1,-25.0%,-1.9,-1.9%,20.6µM*,-16.0%,5.0%
CN(Cc1ccc(OC(F)F)cc1)C(=O)c1ccc(S(=O)(=O)N(C)c2ccccc2)cc1,-5.9%,-3.7,-10.7%,?,.,0.6%
CCOc1ccc(N2C(=O)C(Cl)=C(Nc3ccccc3O)C2=O)cc1,1.2%,0.6,11.0%,10.4%,?,12.6µM*
O=C(Nc1nc(-c2ccccn2)cs1)c1cccc(-n2cnnn2)c1,-7.5%,-8.3,-5.1%,7.31µM*,-9.9%,0.1%
Cc1ccc(-c2nn(-c3ccccc3)cc2/C=C2\SC(=S)N(CC(=O)O)C2=O)cc1,-0.5%,8.5,-12.6%,-1.1%,-1.1%,0.2%
Cc1cccc(-n2ncc3c2CCCC3NC(=O)Cc2c(C)noc2C)c1C (stereo unspecified),-9.3%,3.7,-5.4%,8.2µM*,-0.7%,-0.6%
COc1cc(NC(=O)Cn2nc(C(F)(F)F)c(Br)c2C)cc([N+](=O)[O-])c1,?,4.8,-6.3%,23.1µM*,?,4.2%
Cc1cc2c(s1)c1cnn(Cc3ccc(F)c(F)c3)c(=O)c1n2C,-1.7%,.,.,12.6%,.,.
Clc1nnc(N/N=C/c2ccccc2)c2ccccc12,-0.4%,9.1,2.3%,?,-20.0%,?
